TIM10 inh – growth inhibitors of isogenic TIM10 control yeast, primary screen, counter-screen for tim10-1 yeast inhibitor project, luminescence, uHTS | 1.4% of 330,000 active | inhibition, % at 10 µM | S. cerevisiae TIM10 strain growth, BacTiter-Glo luminescence, 24 h | AID 463195, 2010;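 active = inhibition of 40% or more at the single tested concentration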;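 note: wild-type TIM10 isogenic control strain grown at permissive 25 °C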
V-ATPase pH – regulators of yeast V-ATPase proton pumping, primary screen, pHLuorin cytosolic pH fluorescence; S. cerevisiae; response, % at 10 µM; 0.37% of 350,000 active; AID 504577, 2011; in the data active = response mostly above about 7.3%, no sharp cut-off; inactive = mostly below about 5.4%; note: actives read high
tim10-1 inh – growth inhibitors of tim10-1 mutant yeast, primary screen, luminescence, uHTS; inhibition, % at 20 µM; 2.2% of 330,000 active; S. cerevisiae tim10-1 ts strain growth, BacTiter-Glo, 24 h;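 active = inhibition of at least 40%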;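 note: mutant grown at 25 °C; 0% = DMSO wells with yeast and 100% = wells holding no yeast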
PfHsp90 yeast 2 – growth inhibition of PfHsp90-expressing yeast, primary screen, antimalarial PfHsp90 inhibitor project, S. cerevisiae, BacTiter-Glo luminescence, single point, set 2; BacTiter-Glo ATP, 48 h; yeast lacking PDR1 and PDR3 efflux regulators; inhibition, % at 9.4 µM; 0.32% of 310,000 active; AID 504621, 2011;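 active = every replicate shows inhibition above about 80%, whatever the replicate mean, limit read from the data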;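 note: 0% = DMSO neutral controls and 100% = 20 µM radicicol positive controls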
tim23-1 inh – growth inhibitors of tim23-1 mutant yeast, primary screen, luminescence, uHTS | S. cerevisiae tim23-1 growth, BacTiter-Glo luminescence, 24 h | inhibition, % at 20 µM | 1.3% of 330,000 active;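 active = growth inhibition of the mutant yeast at or above 50%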;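 note: temperature-sensitive mutant grown at 25 °C; plate controls were DMSO-treated mutant yeast for no effect and medium wells lacking yeast for full effect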
TIM10 conf – growth inhibitors of wild-type TIM10 yeast, confirmation, counter-screen for tim10-1 synthetic lethality project, single concentration, luminescence, S. cerevisiae. 63% of 4,600 active. inhibition, % at 10 µM. S. cerevisiae tim10 strain growth, BacTiter-Glo luminescence, 24 h. shares compounds with TIM10 inh;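 active = inhibition of yeast growth at or above a set limit in either of two replicates at 10 µM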;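 note: this counterscreen used the strain with wild-type TIM10; 0% = yeast with DMSO and 100% = medium wells lacking yeast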
tim23-1 confirm – tim23-1 mutant yeast growth inhibitors, confirmation, luminescence, single concentration | shares compounds with tim23-1 inh | S. cerevisiae tim23-1 growth, BacTiter-Glo luminescence, 24 h | inhibition, % at 20 µM | 83% of 4,400 active;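 active = inhibition above about 39% in either of two replicate wells at 20 µM, limit read from the data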;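 note: temperature-sensitive tim23-1 mutant grown at 25 °C; 0% = DMSO wells with yeast and 100% = medium wells without yeast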
Starred values were filed as active, the others as inactive; · = not tested or not shown. Hits are enriched below; roughly 3.7% of the tested compounds scored in any of these assays.

SMILES | TIM10 inh | V-ATPase pH | tim10-1 inh | PfHsp90 yeast 2 | tim23-1 inh | TIM10 conf | tim23-1 confirm
O=C(Nc1ccc(-c2cn3ccccc3n2)cc1)c1ccco1 | 44.3* | 1.6 | -17.6 | 21.9 | 59.5* | 1.1 | 59.1*
O=C(NCCS(=O)(=O)N1CCN(c2ccccc2)CC1)C1CCCCC1 | · | 4.3 | · | · | · | · | ·
O=C(Nc1ccc(OC(F)(F)F)cc1)N1CCN(c2ccnc3cc(Cl)ccc23)CC1 | 46.0* | -0.3 | 35.5 | -22.2 | 74.4* | 27.8 | 67.2*
N/C(=N\OC(=O)C(c1ccccc1)c1ccccc1)c1ccncc1 | 1.6 | 2.3 | 2.9 | 6.1 | 17.4 | · | ·
O=C(Nc1ccc2c(c1)OCCO2)c1cccs1 | 44.6* | -0.3 | 15.4 | 6.6 | 55.8* | 49.5* | 64.7*
COc1ccc(C(C)=O)cc1COC(=O)Cc1cc(OC)c(OC)c(OC)c1 | -0.6 | -3.0 | 25.3 | 25.1 | 24.6 | · | ·
O=C1/C(=C/c2cccs2)Cc2ccccc21 | 48.3* | 0.7 | 19.8 | 8.8 | 50.6* | -47.8 | 70.0*
O=C(/C=C/c1ccccc1O)c1ccccc1 | · | -1.4 | · | 14.7 | · | · | ·
CCCCN(C(=O)c1cc(S(=O)(=O)N2CCCCC2)ccc1Cl)c1c(N)n(CCC)c(=O)[nH]c1=O | · | 0.1 | · | 3.6 | · | · | ·
CN1CCN(C(=S)c2cn(Cc3ccccc3)c3ccccc23)CC1 | 15.2 | 1.5 | 14.2 | 22.2 | 26.5 | · | ·
Cc1c(C)c2cccnc2c2ncccc12 | 56.5* | -2.0 | 38.3 | 123.6* | 68.5* | 62.0* | 44.9*
COc1cc(C(C[N+](=O)[O-])c2c(C)[nH]c3ccccc23)ccc1O (stereo not given) | 28.7 | -0.4 | 25.5 | 22.7 | 24.8 | · | ·
Cc1cccc(NC(=O)COc2ccc(Br)cc2/C=N/O)c1 | 55.8* | 2.8 | 14.1 | 4.9 | 50.4* | 60.9* | 77.8*
COc1ccccc1C(=O)Nc1ccc2c(c1)OCCO2 | 9.9 | 2.0 | 12.2 | -3.7 | 13.4 | · | ·
CC(C)CN(Cc1cc(=O)oc2cc(-c3ccccc3)c(O)cc12)CC(C)C | 23.2 | -0.3 | 14.9 | -18.3 | 22.1 | · | ·
COc1ccc(Nc2nc(N)nc(CSC(=S)N3CCCCC3C)n2)cc1 (stereo not given) | 40.0 | 4.1 | 29.3 | -11.0 | 53.1* | 24.3 | 44.9*
CC(C)CN1C(=O)c2ccc(NC(=O)c3cccs3)cc2C1=O | 46.2* | 0.4 | -5.5 | 1.5 | 53.4* | 49.5* | 54.5*
COc1cc2sc3cc(NCCCN4CCOCC4)ccc3c(=O)c2cc1OC | 18.7 | -1.5 | -9.9 | -6.2 | 11.9 | · | ·
Cc1ccccc1Cc1c(C)nc2c(C(=O)N3CCN(Cc4ccc5c(c4)OCO5)CC3)cnn2c1C | 23.4 | -2.6 | 22.5 | -7.1 | 30.5 | · | ·
Oc1c(CN2CCc3ccccc3C2)cc(Cl)c2cccnc12 | 43.2* | -3.5 | 34.5 | 102.4* | 56.2* | 41.0* | 54.5*
Cc1ccc(-c2nnc(N3CCCCCC3)c3ccccc23)cc1 | 43.8* | 1.8 | 24.7 | 0.3 | 59.9* | 14.7 | 54.2*
CN(C(=O)COC(=O)/C=C/c1ccccc1)C1CCS(=O)(=O)C1 (stereo not given) | · | 2.7 | · | · | · | · | ·
O=C1c2ccccc2C(=O)c2c1ncn2-c1ccccc1 | 45.7* | -0.1 | 39.0 | -43.2 | 50.0 | 3.7 | 44.7*
S=C(NNc1ccnc2cc(Cl)ccc12)Nc1ccccc1Cl | 40.1* | 0.6 | 39.8 | 21.0 | 55.8* | -21.6 | 34.5
O=C(CCN1CCOCC1)c1ccc2c(c1)OCCO2 | 12.9 | -2.0 | 8.3 | 0.2 | 12.0 | · | ·
SMILES | TIM10 inh | V-ATPase pH | tim10-1 inh | PfHsp90 yeast 2 | tim23-1 inh | TIM10 conf | tim23-1 confirm
O=C(Nc1ccc(N2CCOCC2)cc1)C1CCN(C(=O)OCc2ccccc2)CC1 | 3.4 | 4.3 | -8.0 | 11.3 | 6.8 | · | ·
COc1ccc(-n2ccc(=O)c(C(=O)O)n2)c(OC)c1 | 0.9 | -0.9 | -3.5 | 11.2 | 7.2 | · | ·
N#Cc1ccccc1Cn1cc(/C=C/[N+](=O)[O-])c2ccccc21 | 66.7* | 0.5 | 31.9 | 10.5 | 69.1* | -1.1 | 81.8*
Cc1ccc(/C=N/NC(=O)c2ccc3c(c2)OCCO3)s1 | 43.8* | 0.3 | -17.7 | 1.0 | 58.7* | 31.5 | 65.2*
CCCCNC(=S)N/N=C/c1ccccc1F | 46.6* | 6.4 | 35.4 | -7.9 | 50.5* | -9.8 | 40.2*
Cc1cccc2c1[nH]c1nc(N/N=C\c3ccco3)nnc12 | 18.3 | · | 23.8 | · | 7.3 | · | ·
CCCCn1c(N)c(N(CC)C(=O)C2=NN(c3ccccc3)C(=O)CC2)c(=O)[nH]c1=O | 13.1 | 3.9 | 13.1 | 3.2 | 19.5 | · | ·
O=C(C1COc2ccccc2O1)N1CCN(c2ccc([N+](=O)[O-])cc2)CC1 (stereo not given) | 43.0* | -2.4 | 35.5 | -12.2 | 61.0* | 46.9* | 54.5*
Cc1cc(C)c(S(=O)(=O)N(CC(=O)N2CCOCC2)C2CCCCC2)c(C)c1 | 34.8 | -5.1 | 29.0 | -53.2 | 34.9 | · | ·
CCOC(=O)Nc1ccc2nc(N3CCCCCC3)sc2c1 | 40.1* | 0.5 | 35.6 | -0.5 | 50.0* | 39.9* | -29.4
CCCCCCCCC1=NCCc2c1[nH]c1ccccc21 | 45.0* | -0.3 | 38.4 | -8.3 | 57.1* | 12.8 | 43.0*
Cc1ccc2oc(C(=O)N(C)Cc3ccon3)c(C)c2c1 | -4.1 | -0.5 | 17.8 | 8.2 | 12.0 | · | ·
COc1ccc(-n2c(C)c(C)c3c(NCCCN(C)C)ncnc32)cc1 | -6.1 | 3.2 | 29.7 | -2.4 | 16.9 | · | ·
O=C(Nc1ccc(N2CCCC2)c(Cl)c1)c1cccs1 | 45.5* | -4.8 | 27.8 | -10.3 | 50.3* | 33.5* | 54.8*
O=C(C#Cc1ccccc1)c1ccco1 | 55.7* | 2.2 | 21.7 | 104.1* | 61.0* | 68.8* | 62.3*
COc1ccccc1Cn1c(=O)c2ccccc2n2c(SCc3csc(C)n3)nnc12 | 17.0 | 0.5 | 26.9 | · | 25.5 | · | ·
CC1(C)CC(=O)C(=Cc2cn(-c3ccccc3)nc2-c2ccccc2)C(=O)C1 | 64.2* | -3.0 | 15.1 | 27.7 | 64.2* | 19.9 | 34.5
Cn1c(SCC(=O)N/N=C/c2ccc([N+](=O)[O-])s2)nnc1-c1ccc(Cl)cc1 | 80.8* | -1.0 | 23.4 | 105.3* | 61.9* | -23.1 | 65.2*
COc1ccc(/C(C)=N/NC(=O)CNC(=O)c2ccco2)cc1 | -4.8 | -0.3 | -4.3 | -15.0 | -5.8 | · | ·
N/C(=N\OC(=O)c1ccc(Cl)c([N+](=O)[O-])c1)c1ccccc1 | 71.9* | 0.3 | 33.9 | 13.3 | 81.4* | 72.2* | 78.3*
Cc1ccc(-n2c(-c3ccc(Cl)cc3)n[nH]c2=S)c(C)c1 | 46.6* | -2.0 | 24.2 | -16.0 | 54.6* | 48.7* | 42.3*
CSc1ncccc1-c1nc2ccccc2[nH]1 | 22.7 | 3.8 | 25.8 | 6.9 | 29.3 | · | ·

Bioassay records as filed in PubChem BioAssay.
